# Screening results from PubChem BioAssay.
# TDP1 cell CPT = qHTS for Inhibitors of human tyrosyl-DNA phosphodiesterase 1 (TDP1): qHTS in cells in presence of CPT. Potency, µM (titrated, usually from 46.2 µM), without a hit: top-dose activity change, negative = growth inhibition, usual class: inhibitors. chicken DT40 Tdp1-/-;hTDP1 cells + 20 nM CPT, ATP luminescence, 48 h. AID 686979, 2013. actives 12% (n = 420,000); also: nearly all actives have a fitted effect of over 55% in size
#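 Chicken DT40 Tdp1-/- cells stably complemented with human TDP1 were seeded at 400 cells/well in medium containing 20 nM camptothecin, exposed to pin-transferred compounds, and grown at 37 °C for at least 48 hr. Viability was read as ATP luminescence.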
# RORgamma inh = qHTS for inhibitors of ROR gamma transcriptional activity; Nuclear receptor ROR-gamma (Mus musculus), P51450; Drosophila S2 Gal4-RORgamma UAS-luciferase reporter, 20 h; Potency, µM (titrated, usually from 53.6 µM), for inactives: top-dose activity change, negative = inhibition, usual class: inhibitors; actives 5.4% (n = 310,000); also: nearly all actives have a fitted effect of over 60% in size
#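 Read-out: Photinus luciferase luminescence; inhibitors lower reporter signal. Insect Schneider cells with Gal4-ROR gamma fusion under metallothionein promoter, UAS reporter; 700 uM final copper sulfate induction, 20 hr, ambient temperature.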
# TDP1 inh = qHTS Assay for Inhibitors of Tyrosyl-DNA Phosphodiesterase (TDP1). Potency, µM (highest dose often 130 µM), for inactives: at the top dose activity change, negative = inhibition, hits mostly inhibitors. actives 0.28% (n = 350,000). recombinant TDP1, AlphaScreen DNA substrate cleavage; also: nearly all actives have a fitted effect of over 40% in size
# Target sequence (Q9NUW8 whole entry, looked up): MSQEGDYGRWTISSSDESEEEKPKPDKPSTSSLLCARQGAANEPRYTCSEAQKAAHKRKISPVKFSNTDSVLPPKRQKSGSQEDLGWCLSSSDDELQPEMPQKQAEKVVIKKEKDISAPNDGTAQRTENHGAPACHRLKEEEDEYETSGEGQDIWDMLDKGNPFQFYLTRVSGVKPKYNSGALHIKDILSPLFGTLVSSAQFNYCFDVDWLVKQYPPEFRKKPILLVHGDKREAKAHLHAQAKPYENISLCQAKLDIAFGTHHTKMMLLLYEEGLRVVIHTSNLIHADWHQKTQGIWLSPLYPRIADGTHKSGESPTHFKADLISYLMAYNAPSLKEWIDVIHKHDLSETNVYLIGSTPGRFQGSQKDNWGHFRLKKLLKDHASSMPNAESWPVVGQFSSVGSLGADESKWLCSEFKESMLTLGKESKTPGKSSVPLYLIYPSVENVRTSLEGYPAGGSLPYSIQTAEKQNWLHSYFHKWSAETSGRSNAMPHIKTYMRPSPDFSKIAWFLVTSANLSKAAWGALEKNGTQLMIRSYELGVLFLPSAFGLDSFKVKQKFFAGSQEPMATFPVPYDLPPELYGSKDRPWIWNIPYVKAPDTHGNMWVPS
#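 Compounds were preincubated with Tdp1 (1 nM final) for 15 min at room temperature before substrate (15 nM final) started a 5 min reaction; beads (10 ug/ml final) were then added for 10 min before AlphaScreen detection.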
# DT40 TDP1 no CPT = qHTS for Inhibitors of human tyrosyl-DNA phosphodiesterase 1 (TDP1): qHTS in cells in absence of CPT. DT40 Tdp1-/- hTDP1 cells, no CPT, ATP luminescence, 48 h. Potency, µM (series often up to 46.2 µM), inactives show at the top dose activity change, negative = growth inhibition, hits mostly inhibitors. actives 15% (n = 420,000); also: nearly all actives have a fitted effect of over 55% in size
#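 Chicken DT40 Tdp1-/- cells stably complemented with human TDP1 were seeded at 400 cells/well with DMSO in place of 20 nM camptothecin. After compound pinning, cells grew at least 48 hr at 37 °C; viability read by CellTiter-Glo luminescence.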
# VP16 counter = VP16 counterscreen qHTS for inhibitors of ROR gamma transcriptional activity | Drosophila S2 Gal4-VP16 UAS-luciferase, luminescence, 20 h | Potency, µM (highest dose often 53.6 µM), for the others: at the highest dose activity, negative = inhibition, most hits filed as inhibitors | actives 3.5% (n = 310,000) | AID 2546, 2010;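 also: Gal4-VP16 expression switched on by copper sulfate through the metallothionein promoter; nearly all actives have a fitted effect of over 50% in size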
# The depositor's hits bear a star; ? = inconclusive; · = not tested or not shown; [ ] = dose if it differs, or a comment. The list is not random: actives were taken first. Their share in the collection is about 19%. Calls follow the shape of the dose curve; as a rule, active = well fitted curve in the direction sought with a large enough effect; inconclusive = small, poorly fitted or top-dose-only effect, or another doubt; inactive = no such curve, though single readings can be large; an effect the other way counts as inactive or inconclusive. % is scaled to controls: 0 for no effect and ±100 for the full control effect; potency is read from the fitted curve at half-maximal effect.
SMILES,TDP1 cell CPT,RORgamma inh,TDP1 inh,DT40 TDP1 no CPT,VP16 counter
CC1(C(=O)Nc2cccc3ncccc23)CCN1C(=O)Cc1ccc(-c2ccccc2)cc1 (configuration not stated),23.1µM*,·,·,16.4µM*,·
COC(=O)c1cc(S(=O)(=O)NCC2CCN(Cc3cc(C)ccc3C)CC2)cn1C,-27.7%,-20.1%,0.1%,-20.7%,3.0%
COC1=C2C[C@H](C)C[C@H](OC)[C@H](O)[C@@H](C)/C=C(/C)[C@H](OC(N)=O)[C@@H](OC)/C=C\C=C(\C)C(=O)NC(=CC1=O)C2=O,·,10.9%,0.0%,·,-6.1%
COc1ccc(CNCc2ccc3c(c2)OCO3)c(OC)c1OC,?,-5.4%,4.2%,?,1.3%
O=C(c1ccc(N2CCN(C(=O)c3ccccc3)CC2)cc1)c1cccc(F)c1,?,?,3.7%,16.4µM*,?
CC(C)[C@H]1COCCS(=O)(=O)N1Cc1ccccc1-c1cccc2c1oc1ccccc12,?,·,·,18.4µM*,·
Cc1nn2c(=O)cc(COC(=O)c3cccc(NC(=O)c4cccs4)c3)nc2s1,11.6µM*,·,-1.2%,11.6µM*,·
COc1cc2cc(CN(Cc3cccnc3)C(=O)Nc3ccccc3F)c(=O)[nH]c2cc1OC,?,-1.3%,0.0%,?,8.9%
N#C[C@@H]1C[C@@H]2C[C@@H]2N1C(=O)[C@@H](N)C12CC3CC(CC(O)(C3)C1)C2,-24.1%,·,·,-15.4%,·
CCN(CC(=O)Nc1ccccc1C(F)(F)F)C(=O)c1ccccc1Cc1ccccc1,?,·,·,20.6µM*,·
O=Cc1cc(Cl)ccc1OCCN1CCC(Cc2ccccc2)CC1,?,-14.6%,4.6%,16.4µM*,-22.5%
C[C@@H](C(=O)NCc1ccco1)N1C(=O)N2CCc3c([nH]c4ccccc34)[C@@]2(C)C1=O,?,24.0%,·,?,-7.7%
CC(=O)Nc1cccc(-c2ccnc3c2CC(C(=O)NCCN(C)C)O3)c1 (configuration not stated),-26.0%,·,·,-0.6%,·
Cc1cccc(N(Cc2cc(=O)[nH]c3ccccc23)C(=O)CCl)c1,4.11µM*,17.8µM*,·,5.17µM*,?
CC1=C(C)/C(=N\OC(=O)/C=C/c2ccccc2)C=CC1=O,13µM*,?,7.7%,13µM*,?
COc1ccc(C2Nc3ccccc3C(=O)N2Cc2ccccc2)cc1Oc1ccc(NC(C)=O)cc1 (configuration not stated),·,·,0.3%,·,·
CCN1C(=O)N[C@@H](c2cccs2)C(C(=O)OC)=C1C,-18.8%,·,6.8%[12.3 µM],-8.4%,·
COc1ccccc1-c1cc(C(=O)NCCc2ccccc2)no1,13µM*,27.8%,-1.8%,14.6µM*,?
COc1ccc(C)cc1NS(=O)(=O)c1cc(Br)cc2c1N(C(C)=O)C(C)C2 (configuration not stated),?,·,8.8%,18.4µM*,·
Cc1sc2nc(C(C)C)nc(SCC(=O)N3CCN(C(=O)c4ccco4)CC3)c2c1C,?,-6.2%,7.3%,?,7.5%
Cc1ccc(C)c(S(=O)(=O)N2CCCC2CNC(=O)C(=O)NC2CCCCCC2)c1 (configuration not stated),?,·,1.2%,23.1µM*,·
CCNC(=S)NN=C1c2ccccc2-c2ccccc21,3.66µM*,1.78µM*,10.3%,3.66µM*,3.16µM*
CC(Sc1nc(-c2ccccc2)cc(C(F)(F)F)n1)C(=O)N1CCCCC1 (configuration not stated),?,-30.0%,-7.7%,?,-10.1%
O=C(NNc1ccc([N+](=O)[O-])cc1)c1ccccc1Cl,-9.2%,18.6%,0.0%,-29.9%,-16.0%
Cc1ccc(-n2nnc(-c3nccs3)n2)cc1,-26.7%,3.98µM*,2.6%,?,5.62µM*
SMILES,TDP1 cell CPT,RORgamma inh,TDP1 inh,DT40 TDP1 no CPT,VP16 counter
CC(C)N(C(=O)[C@H]1C[C@H](CC(=O)NCC23CC4CC(CC(C4)C2)C3)C(=O)N2CCc3c([nH]c4ccc(Cl)cc34)[C@]12C)C(C)C,18.4µM*,·,0.8%[56.1 µM],13µM*,·
COc1cccc(C2=NOC(C(=O)NCCCn3ccnc3)C2)c1 (configuration not stated),-5.1%,14.6%,6.8%,-11.7%,-7.6%
O=S(=O)(c1ccc2c(c1)OCCO2)N1CCN(c2nc(-c3cccs3)nc3ccccc23)CC1,?,·,1.0%,?,·
O=C(NCCO)c1ccc2c3n(nc2c1)-c1ccccc1CO3,?,4.47µM*,5.9%,?,?
CC1=C(C(=O)Nc2ccc(C(=O)N3CCN(c4cccc(Cl)c4)CC3)cc2)SCCO1,?,31.0%,7.6%,-22.1%,2.4%
COc1ccc(-c2csc(Nc3ncccn3)n2)cc1C,-4.2%,15.9%,·,0.8%,-6.1%
COc1cccc(C(=O)N2CCC(C(=O)Nc3cccc(Cl)c3)CC2)c1,10.3µM*,·,·,23.1µM*,·
CCn1ccnc1CN1CCCC(C(=O)c2ccc3cc(OC)ccc3c2)C1 (configuration not stated),2.91µM*,0.0224µM*,6.1%,4.61µM*,1.58µM*
COc1cc(-c2nc3ccc(C)cn3c2NCc2ccccc2)ccc1-c1cccc(Cl)c1,?,·,6.3%,?,·
Cc1c(C)n(Cc2ccccc2)c2ccc(C(=O)NCCc3ccccc3Cl)cc12,20.6µM*,·,5.3%,?,·
Cc1ccc(OCC(=O)N2CCc3ccccc32)cc1,1.8%,-18.4%,0.0%,-22.4%,-5.3%
O=C(NCC(c1ccco1)N1CCOCC1)c1ccccc1 (configuration not stated),3.1%,·,0.1%,-3.3%,·
CC(C)(C)C(=O)NCCN1C(=O)S/C(=C\c2ccc([N+](=O)[O-])cc2)C1=O,?,44.7%,2.7%,23.1µM*,?
CCOC(=O)c1cnc(-n2nc(C)cc2C)nc1NNc1nc(-c2ccccc2)cc(-c2ccccc2)n1,3.66µM*,0.794µM*,8.1%,3.26µM*,0.708µM*
COC(=O)c1ccc([C@H]2CC(=O)O2)cc1,?,?,·,?,-3.6%
CC(C)CNS(=O)(=O)c1ccc(N2CCCCS2(=O)=O)cc1,?,·,-1.2%,?,·
CCc1ccc(NC(=O)C(=O)NCC2CCCN2S(=O)(=O)c2ccccc2)cc1 (configuration not stated),?,·,5.3%,20.6µM*,·
CC(C)(C)c1ccc(C(=O)Nc2ccccc2C(=O)OCc2cc(=O)n3ccsc3n2)cc1,-6.1%,·,3.8%,1.6%,·
O=C(NCc1ccc(Cl)cc1)C(=O)NCC(c1cccnc1)N1CCN(c2ccc(F)cc2)CC1 (configuration not stated),6.51µM*,?,4.6%,8.2µM*,?
COc1cccc(NC(=O)c2c([N+](=O)[O-])cnn2C)c1,-19.5%,·,2.3%,-2.0%,·
